Measured values from PubChem BioAssay (NCI).
The panel holds about 79,000 compounds, 15% with a hit somewhere; the sample as a whole holds those more often. A number with no mark means an inactive call. Calls of active or inactive are those of the source. No stated cut-off is given here; in the data, active means growth inhibition above about 70%; inactive means the rest.

Experiments:
[1] = NCI Yeast Anticancer Drug Screen. Data for the rad50 strain (AID 155);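 further: 0% = growth of vehicle-only cultures of the same strain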; details: S. cerevisiae rad50 strain growth inhibition, active compounds read high
In short: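 Genetically altered yeast (DNA repair pathway); compound treatment; growth inhibition vs vehicle ctrl.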

[2] = NCI Yeast Anticancer Drug Screen. Data for the mec2-1 strain (AID 157); details: S. cerevisiae mec2-1 strain, active compounds read high
In short: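 Vehicle-treated cultures served as reference for growth inhibition of compound-exposed mec2-1 yeast.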

[3] = NCI Yeast Anticancer Drug Screen. Data for the sgs1 mgt1 strain (AID 161);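 further: 0% = growth of cultures given vehicle only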; details: S. cerevisiae sgs1 mgt1 strain, active compounds read high
In short: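 Inhibition of yeast growth, normalised to vehicle-treated controls, is reported for a strain bearing genetic alterations in DNA damage repair.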

[4] = NCI Yeast Anticancer Drug Screen. Data for the cln2 rad14 strain (AID 165);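 further: 0% = growth equal to vehicle treated cultures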; details: S. cerevisiae cln2 rad14 strain, active compounds read high
In short: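 Each compound was tested on cln2 rad14 yeast. Inhibition of growth was calculated against vehicle-exposed controls.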

[5] = NCI Yeast Anticancer Drug Screen. Data for the bub3 strain (AID 167); details: S. cerevisiae bub3 mutant strain, active compounds read high
In short: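 Yeast carrying a defined mutation is treated with each compound, and growth is compared with that of vehicle-exposed cells to give inhibition.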

[6] = NCI Yeast Anticancer Drug Screen. Data for the mlh1 rad18 strain (AID 175); details: S. cerevisiae mlh1 rad18 strain growth inhibition, active compounds read high
In short: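 Vehicle-treated cultures served as the reference for growth inhibition in a yeast strain carrying DNA damage repair alterations exposed to each compound.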

[7] = at 5.0 µM (retest, dose inferred, filed as 0.5)
[8] = at 50.0 µM (retest, dose inferred, filed as 5.0)

Compound	growth inhibition [1, 7]	growth inhibition [1, 8]	growth inhibition ([1]; at 50.0 µM)	growth inhibition [2, 7]	growth inhibition [2, 8]	growth inhibition ([2]; at 50.0 µM)	growth inhibition [3, 7]	growth inhibition [3, 8]	growth inhibition ([3]; at 50.0 µM)	growth inhibition [4, 7]	growth inhibition [4, 8]	growth inhibition ([4]; at 50.0 µM)	growth inhibition [5, 7]	growth inhibition [5, 8]	growth inhibition ([5]; at 50.0 µM)	growth inhibition [6, 7]	growth inhibition [6, 8]	growth inhibition ([6]; at 50.0 µM)
CN1C2CCC1c1c([nH]c3ccccc13)C2 (centres undefined)	-22%	-23%	3.25%	-9%	-3%	18.5%	-7%	-10%	20.6%	-19%	-3%	42%	-7%	-1%	6.25%	-7%	-12%	12.4%
CC1CCC2(OC1)OC1C(O)C3C4CCC5CC(OC6OC(CO)C(OC7OC(CO)C(O)C(OC8OCC(O)C(O)C8O)C7OC7OC(CO)C(O)C(OC8OC(CO)C(O)C(O)C8O)C7O)C(O)C6O)C(O)CC5(C)C4CCC3(C)C1C2C (centres undefined)	95% (active)	99% (active)	93.2% (active)	97% (active)	99% (active)	94% (active)	93% (active)	99% (active)	93.8% (active)	72% (active)	99% (active)	92.3% (active)	97% (active)	99% (active)	93.2% (active)	96% (active)	98% (active)	88% (active)
C[n+]1c(/C=C/c2ccc(O)c3ccccc23)[se]c2ccccc21	-3%	78% (active)	84.8% (active)	-13%	40%	47.4%	-24%	76% (active)	87.1% (active)	-2%	16%	41.2%	-5%	20%	74.6% (active)	13%	81% (active)	78.9% (active)
CC1=C(N2CC2)C(=O)c2nc3n(c2C1=O)CCC3OC(=O)CCl (centres undefined)	28%	61%	46.5%	6%	47%	57%	18%	60%	72.2% (active)	5%	31%	57.9%	24%	19%	6%	23%	67%	66.1%
[C-]#[O+].[C-]#[O+].[C-]#[O+].[C-]#[O+].[Mo].c1cnc2c(c1)ccc1cccnc12	-2%	0%	81% (active)	-8%	-6%	60.4%	-6%	-2%	71.4% (active)	-5%	-17%	39.6%	-1%	6%	79.1% (active)	-4%	-8%	81.9% (active)
c1ccc(C[As](c2ccccc2)c2ccccc2)cc1	99% (active)	3%	99.2% (active)	99% (active)	15%	99.5% (active)	99% (active)	36%	99.5% (active)	98% (active)	-98%	99.2% (active)	99% (active)	22%	99.4% (active)	99% (active)	23%	99.2% (active)
O=C1C(CCl)(CCl)CCC12CNC(Cl)(Cl)C2 (centres undefined)	-1%	0%	6.8%	-1%	4%	15.8%	1%	0%	21.6%	1%	5%	39.6%	-3%	-5%	23.2%	-1%	0%	28.8%
CC1c2c(n(C)c3ccccc23)C2CCC3(CO3)C1N2Cc1ccccc1 (centres undefined)	25%	97% (active)	90.5% (active)	22%	99% (active)	92% (active)	42%	99% (active)	93.3% (active)	24%	98% (active)	90% (active)	26%	99% (active)	92.5% (active)	35%	98% (active)	92.2% (active)
C[CH2][Sn]([O][Sn]([Cl])([CH2]C)[c]1ccccc1)[c]1ccccc1 (centres undefined)	10%	97% (active)	81.5% (active)	18%	98% (active)	73.2% (active)	-9%	96% (active)	80.9% (active)	28%	96% (active)	81.9% (active)	9%	97% (active)	78.1% (active)	17%	98% (active)	87% (active)
COc1cc2c(c3c[n+](C)c4c5cc6c(cc5ccc4c13)OCO6)OCO2	98% (active)	98% (active)	92.2% (active)	99% (active)	99% (active)	94.8% (active)	99% (active)	98% (active)	93.7% (active)	98% (active)	98% (active)	92.2% (active)	98% (active)	97% (active)	93.1% (active)	99% (active)	98% (active)	92.8% (active)
CC(=N\O)/C(C)=N/O.CC(=N\O)/C(C)=N/O.CC(=N\O)/C(C)=N/O.CC(=N\O)/C(C)=N/O.[CH3-].[CH3-].[Co].[Co]	15%	25%	46.5%	8%	17%	24.6%	21%	18%	30.1%	11%	24%	2.8%	-1%	13%	-12.7%	14%	39%	63.6%
C[C@@H]1C[C@@H]([C@H](O)CC2CC(=O)NC(=O)C2)C(=O)[C@@H](C)C1	95% (active)	99% (active)	92% (active)	98% (active)	100% (active)	93.6% (active)	94% (active)	99% (active)	94.2% (active)	98% (active)	99% (active)	90.7% (active)	98% (active)	99% (active)	93.7% (active)	93% (active)	99% (active)	92.1% (active)
COC12c3c(C)cc(O)c4c(=O)occ(c34)C(=O)C1C13COC(=O)c4c(O)cc(C)c(c41)C(=O)C2C3OC(C)=O (centres undefined)	45%	99% (active)	91.4% (active)	32%	100% (active)	93% (active)	69%	99% (active)	92.7% (active)	63%	100% (active)	91.9% (active)	71% (active)	100% (active)	91.1% (active)	36%	99% (active)	91.9% (active)
O=C1C=C(Cl)C(=O)C(Cl)=C1	15%	99% (active)	99.4% (active)	23%	99% (active)	99.3% (active)	7%	99% (active)	99.5% (active)	0%	95% (active)	91.5% (active)	10%	99% (active)	99.3% (active)	20%	99% (active)	99.4% (active)
O=C(c1ccc2ccccc2c1)N1CC1	-27%	23%	71.8% (active)	-6%	-12%	-1.65%	-14%	5%	41.8%	-12%	57%	66.5%	2%	54%	58.9%	-24%	52%	63.2%
C#CC(O)(CC)CC	-4%	10%	69.1%	0%	-4%	13.4%	-3%	-2%	77.1% (active)	-6%	-5%	3.5%	-1%	2%	38.8%	-1%	9%	73.5% (active)
CCOC(=O)C(Cl)Cl	-1%	0%	-32.4%	3%	-2%	-2.7%	0%	-2%	-5.25%	-2%	-4%	-39.8%	1%	-5%	-18.3%	2%	-2%	33.4%
O=C(c1ccccc1)c1cc(CN(CCCl)CCCl)c(O)cc1O	0%	32%	54.3%	-17%	43%	17.9%	7%	75% (active)	43%	-2%	-1%	13.2%	-6%	-4%	29.3%	11%	86% (active)	80.3% (active)
Oc1cc(Cl)c(Cl)cc1Cl.[Cu+2]	78% (active)	96% (active)	99% (active)	45%	98% (active)	98.9% (active)	48%	70% (active)	99.3% (active)	21%	98% (active)	97.7% (active)	97% (active)	97% (active)	99% (active)	91% (active)	97% (active)	99.2% (active)
O=C(O)c1ccccc1.[Zn+2]	1%	-5%	19.4%	3%	-10%	8.6%	4%	9%	15.5%	-3%	-21%	-74.6%	-8%	-1%	45.6%	6%	10%	1.9%
O=c1cccc(C2CC(CO)C3CCCCN3C2)[nH]1 (centres undefined)	1%	-1%	69.3%	1%	-2%	91.8% (active)	2%	1%	57.5%	-8%	-12%	37.3%	3%	2%	53.2%	-2%	-3%	-50.8%
COC12C(COC(N)=O)C3=C(C(=O)C(C)=C(NC(C)C)C3=O)N1CC1NC12 (centres undefined)	5%	59%	47.6%	10%	72% (active)	47.9%	13%	61%	48%	2%	76% (active)	52%	1%	35%	30.4%	31%	92% (active)	78.6% (active)
CCOc1ccc(CCNC)c2c1ccc1ccc(OC)c(O)c12	-1%	97% (active)	97.3% (active)	-5%	98% (active)	99% (active)	-3%	98% (active)	98.1% (active)	5%	98% (active)	92.2% (active)	-4%	98% (active)	97.8% (active)	6%	96% (active)	98% (active)
CS(=N)(=O)CCC(N)C(=O)O (centres undefined)	-162%	-152%	11.4%	-50%	-48%	9.8%	-65%	-45%	-3.9%	-69%	-61%	18.7%	-73%	-78%	2.1%	-153%	-114%	14.6%
CC(=O)Nc1ccc([As](O[As](c2ccc(NC(C)=O)cc2)c2ccc([N+](=O)[O-])cc2)c2ccc([N+](=O)[O-])cc2)cc1 (centres undefined)	99% (active)	100% (active)	98.7% (active)	99% (active)	100% (active)	99.7% (active)	100% (active)	99% (active)	99.5% (active)	99% (active)	99% (active)	99.3% (active)	99% (active)	99% (active)	99.4% (active)	99% (active)	99% (active)	99% (active)
O=[N+]([O-])/C=C\c1ccccc1	65%	99% (active)	92.8% (active)	17%	99% (active)	95.2% (active)	20%	99% (active)	91.8% (active)	14%	99% (active)	82.7% (active)	39%	99% (active)	97% (active)	26%	99% (active)	79% (active)
COC1CCC(OC2CC(C3(C)CCC4(CC(O)C(C)C(C(C)/C=C(\C)C(=O)C(C)CC(C)C(=O)O)O4)O3)OC3(OC(C4OC(O)(CO)C(C)CC4C)CC3C)C2C)OC1C (centres undefined)	7%	85% (active)	61.1%	19%	83% (active)	71.8% (active)	23%	83% (active)	63.1%	65%	92% (active)	68.6%	-5%	59%	58.1%	22%	73% (active)	69.4%
CC/C(=C/c1ccc(OC)cc1OC)[N+](=O)[O-]	66%	99% (active)	99.4% (active)	48%	100% (active)	99.7% (active)	51%	98% (active)	99% (active)	22%	99% (active)	99.3% (active)	44%	99% (active)	99.5% (active)	39%	99% (active)	99.2% (active)
